# Results as given in PubChem BioAssay AID1822 (The Scripps Research Institute Molecular Screening Center, 2009).
# Hit rate of the full screen: of about 290,000 compounds, about 3,500 (1.2%) were called active.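 The calls were made as follows: active = inhibition above the campaign mean inhibition over all tested compounds plus 3 SD (cut at about 28% in these data); inactive = the rest.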 The entries come from a sample that favours actives as a whole.
# System: M18 aspartyl aminopeptidase (Plasmodium falciparum 3D7)
# Assay: inhibition of P. falciparum M18 aminopeptidase – biochemical, QFRET, recombinant enzyme, primary screen (AID 1822);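 also: 0% = plate median of test compound wells and 100% = 2 mM ZnCl2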
# Conditions: recombinant PfM18AAP, H-Glu-NHMec fluorogenic cleavage; at 7.35 µM; hits give high values
row,SMILES,inhibition
1,CC1=CC(C)(C)N(C(=O)CSc2nnc(-c3ccccc3)o2)c2ccc(C)cc21,1.48% (inactive)
2,Cc1ccc(NNC(=O)c2c(F)cccc2Cl)cc1Cl,5.54% (inactive)
3,CCc1ccc(C(CNc2nc(C(F)(F)F)nc3ccccc23)N(C)C)cc1 (configuration not stated),2.51% (inactive)
4,COc1cccc(NC(=O)N2CCC(NC(=O)C(Cc3cccc(C)c3)NC(C)=O)CC2)c1 (configuration not stated),-1.52% (inactive)
5,Cn1c(=O)c([N+](=O)[O-])c(Oc2ccccc2)c2ccccc21,24% (inactive)
6,COc1cccc2cc(C(=O)NCc3ccc(C)cc3)c(=N)oc12,3.31% (inactive)
7,CC(=O)Oc1ccc(-c2cccc(C(=O)N3CCCCC3)c2)cc1,0.56% (inactive)
8,N#Cc1cccc(CN2CCC(=O)N([C@H](CO)c3ccccc3)CC2)c1,-11.8% (inactive)
9,COc1ccc2oc(=O)cc(-c3cc4ccccc4o3)c2c1,21.1% (inactive)
10,COc1ccc(N/C=C(\C2OC(=O)c3ccccc32)[N+](=O)[O-])cc1 (configuration not stated),38.8% (active)
11,CC/C(C)=N/Nc1nc2sc3c(c2c(=O)[nH]1)CC(C)(C)OC3,48.8% (active)
12,CC(C)NC(=O)C(=O)N/N=C/c1ccco1,-9.66% (inactive)
13,O=c1[nH]c2ccccc2n2c(-c3ccccc3)nnc12,33.2% (active)
14,COc1c(O)ccc2c1CN1CCc3cc4c(cc3C1C2)OCO4 (configuration not stated),42.2% (active)
15,Cc1cccc(N(Cc2ccccc2)C(=O)c2ccccc2F)c1,0.68% (inactive)
16,COc1ccc(CN2CCN(C(=O)CCC(=O)Nc3nnc(C(C)C)s3)CC2)cc1F,0.79% (inactive)
17,Oc1c(C(c2cccs2)N2CCN(c3ccc(F)cc3)CC2)sc2ncnn12 (configuration not stated),16.4% (inactive)
18,CCn1c(CNS(=O)(=O)c2ccc(Cl)cc2)n[nH]c1=S,31.8% (active)
19,O=C(Nc1ccc(F)cc1)c1ccc(S(=O)(=O)NCc2cccnc2)cc1,1.68% (inactive)
20,COc1cc(COCC(O)CN2CCN(Cc3ccc4c(c3)OCO4)CC2)cc(OC)c1OC (configuration not stated),1.06% (inactive)
21,O=C(Nc1cccc(Cl)c1)C1CCCN(c2cnccn2)C1 (configuration not stated),-0.72% (inactive)

row,SMILES,inhibition
1,CC1CCN(C(=O)c2ccc3c(=O)n4c(nc3c2)CCCCC4)CC1,-5.35% (inactive)
2,CCN(CC)c1ccc(NC(=O)CCc2nnc3ccc(N4CCCCC4)nn23)c(C)c1,34.1% (active)
3,S=c1[nH]nc(-c2ccco2)n1/N=C/c1ccc(Br)s1,28% (active)
4,CCc1cccc(C)c1NC(=O)CSc1nnc(-c2ccco2)n1N,3.63% (inactive)
5,COC(=O)C1[C@H]2SC(C)(C)C(C(=O)OC)N2C(=O)N1Cc1nc2ccccc2s1 (some centres not stated),2.76% (inactive)
6,COc1ccc(C(=O)NC(=S)NNC(=O)c2c(-c3ccccc3)noc2C)cc1,5.86% (inactive)
7,CCOc1ccc(-n2c(O)c(/C=N/Nc3nc(C)cc(C)n3)c3ccccc3c2=O)cc1,26.7% (inactive)
8,Cc1ccc2c(c1)sc1ncc(NC(=O)c3ccccc3)c(=O)n12,-1.31% (inactive)
9,Cc1[nH][nH]c(=O)c1N=Nc1ccccc1,-5.94% (inactive)
10,CCOc1ccc(C2C(C#N)=C(N)N(N(C)C)C3=C2C(=O)CCC3)cc1 (configuration not stated),8.27% (inactive)
11,OCCN1CCN(c2nnc(-c3ccccc3)c3ccccc23)CC1,4.34% (inactive)
12,CCC(C)(C)NC(=O)C1c2ccccc2Oc2ccccc21,0.98% (inactive)
13,CC1CC2=C(CC1/C=N/NC(N)=S)C(C)(C)CCC2 (configuration not stated),30.5% (active)
14,S=c1[nH]nc(-c2ccco2)n1/N=C/c1ccccc1,19.4% (inactive)
15,COC(=O)c1c(NC(=O)C2CC(C)=C(C)CC2C(=O)O)sc2c1CCCCC2 (configuration not stated),-0.05% (inactive)
16,Cc1ccc2c(c1)c1ncn(Cc3ccc(F)cc3)c(=O)c1n2C,-2.55% (inactive)
17,CCC(O)CNc1nc(-n2nc(C)cc2C)nc2sc3c(c12)CC(C)(C)OC3 (configuration not stated),-1.41% (inactive)
18,O=C1C=CC(=O)N1c1ccc(N2CCCCC2)cc1,35.3% (active)
19,CCOC(=O)c1c(-c2ccccc2)oc2ccc(OCC(N)=O)cc12,4.97% (inactive)
20,Cc1cccc(OCC(=O)NC2CC(C)(C)NC(C)(C)C2)c1,7.98% (inactive)
21,O=C(CSc1nc2cccnc2n1Cc1ccccc1)N1CCc2ccccc21,-2.92% (inactive)

row,SMILES,inhibition
1,COc1cc(CNCc2ccc3c(c2)OCO3)c([N+](=O)[O-])cc1OC,13.5% (inactive)
2,CCC1(CC)Cc2ccccc2-c2nc(CCl)[nH]c(=O)c21,2.03% (inactive)
3,CC1CCN(S(=O)(=O)c2ccc3c(ccn3CC(=O)O)c2)CC1,4.44% (inactive)
4,NS(=O)(=O)c1ccc(NC(=S)N2CCCC2)cc1,0.47% (inactive)
5,Cc1cc(C)nc(Nc2cc([N+](=O)[O-])ccc2C)n1,-2.82% (inactive)
6,COc1ccc(C(=O)NC2CC(C)(C)Cc3c2cnn3-c2ccccc2)c(OC)c1 (configuration not stated),0.86% (inactive)
7,Cc1cc([N+](=O)[O-])c(-c2ccc(/C=N/n3cnnc3)o2)cc1Cl,40.4% (active)
8,COCCCNC(=O)CN1C(=O)CSc2ccc(S(=O)(=O)N3CCOCC3)cc21,6.04% (inactive)
9,CCC(C)Sc1nc2c(cnn2-c2ccc(F)cc2)c(=O)[nH]1 (configuration not stated),1.81% (inactive)
10,COc1ccc(/C=C/C(=O)Nc2cccnc2)cc1OC,-3.57% (inactive)
11,O=C(OCC1O[C@@H](OC(=O)c2cc(O)c(O)c(O)c2)[C@@H](OC(=O)c2cc(O)c(O)c(O)c2)[C@@H](OC(=O)c2cc(O)c(O)c(O)c2)[C@@H]1OC(=O)c1cc(O)c(O)c(O)c1)c1cc(O)c(O)c(O)c1 (some centres not stated),41.3% (active)
12,CCCn1c2ccccc2c2cnn(CC(=O)NCCCN3CCCCC3CC)c(=O)c21 (configuration not stated),2.69% (inactive)
13,NC(=O)c1c(NC(=O)CSc2nnc(-c3ccco3)n2N)sc2c1CCCC2,34.4% (active)
14,Cc1onc(-c2ccccc2)c1C(=O)NNC(=S)NC(=O)c1ccc(F)cc1,38.2% (active)
15,CCOc1ccc2nc(NC(=O)c3cc([N+](=O)[O-])ccc3N3CCOCC3)sc2c1,-2.3% (inactive)
16,CC(=O)c1ccc(NC(=O)c2ccc(-n3cncn3)c([N+](=O)[O-])c2)cc1,-11.7% (inactive)
17,Cc1ccc(S(=O)(=O)N2CCCC(C(=O)N3CCN(C)CC3)C2)cc1 (configuration not stated),-0.92% (inactive)
18,COc1cc(/C=N/Nc2nc3ccccc3s2)ccc1O,4.41% (inactive)
19,O=C(NCCS(=O)(=O)N1CCN(c2ccccc2F)CC1)c1ccc(Br)o1,0.95% (inactive)
20,COc1cccc(OCc2nnc3n2N=C(c2ccccc2)C(CC(=O)O)S3)c1 (configuration not stated),3.81% (inactive)
